Screening results (PubChem BioAssay)
Rows were chosen to be rich in hits. Some 3.5% of all compounds tested hit in one or more screens of this group.
MITF inh: MITF inhibitors, primary screen, biochemical, AlphaScreen, human. AlphaScreen MITF homodimerization, bead proximity signal. AID 1259374, 2018. 650,000 compounds, 0.91% hits. Microphthalmia-associated transcription factor (Homo sapiens), O75030. inhibition, % at 2.6 µM; in the data active = inhibition above about 50%
TEAD-YAP inh: TEAD-YAP interaction inhibition, primary screen, TEAD-YAP interaction inhibitor project, luminescence, HEK-TIYL cells | AID 1259422, 2018 | TEAD-Gal4/YAP UAS-luciferase luminescence | 640,000 compounds, 1.4% hits | inhibition, % at 9.12 µM; in the data active = inhibition above about 32%
GPR151 ag: activators of human GPR151, primary screen, cell-based, PathHunter beta-arrestin, luminescence; G-protein coupled receptor 151 (Homo sapiens), Q8TDV0; PathHunter beta-arrestin GPR151 cells; activation, % at 11.2 µM; AID 1508602, 2020; 650,000 compounds, 1% hits; in the data active = activation above about 4.9%
Target sequence (Q8TDV0 whole entry, looked up): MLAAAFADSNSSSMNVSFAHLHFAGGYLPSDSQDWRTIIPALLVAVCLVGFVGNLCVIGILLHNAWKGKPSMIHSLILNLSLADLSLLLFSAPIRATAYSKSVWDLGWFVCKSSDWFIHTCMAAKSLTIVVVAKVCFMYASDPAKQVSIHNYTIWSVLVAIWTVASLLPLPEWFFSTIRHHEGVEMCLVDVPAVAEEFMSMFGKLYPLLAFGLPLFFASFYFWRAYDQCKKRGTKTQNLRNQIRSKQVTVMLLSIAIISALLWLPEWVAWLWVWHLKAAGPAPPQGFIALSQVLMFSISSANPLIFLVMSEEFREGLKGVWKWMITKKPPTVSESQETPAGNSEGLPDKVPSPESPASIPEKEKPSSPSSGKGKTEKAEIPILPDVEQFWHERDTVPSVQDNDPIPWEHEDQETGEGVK
FBW7 act: FBW7 E3 ligase activators, primary screen, biochemical, AlphaScreen, human; 650,000 compounds, 0.13% hits; AlphaScreen FBW7–phospho-cyclin E peptide binding, activator screen; F-box/WD repeat-containing protein 7 (Homo sapiens), Q969H0; normalized activity (activation), % at 26.1 µM; in the data active = normalized activity above about 1.9%;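 also: purified mutant Fbw7 with reduced substrate affinity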
MITF confirm: MITF inhibitors, retest of hits, confirmation, biochemical, AlphaScreen, triplicate; 4,700 compounds, 16% hits; shares compounds with MITF inh; AlphaScreen MITF homodimerization, biotin/His-MITF beads; AID 1259372, 2018; inhibition, % at 2.6 µM;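 active = inhibition above a cutoff derived from the DMSO control wells, cut at about 28% in these data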;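 also: inhibitors lower the bead chemiluminescence by keeping MITF from dimerizing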
AS interf DR: AlphaScreen optical interference compounds, dose response, counter-screen, biochemical, HTS; shares compounds with MITF inh; AlphaScreen optical interference counterscreen, cell-free; IC50, µM; 480 compounds, 6% hits; call rule not given here
AlphaScreen intf2: AlphaScreen optical interference compounds, counter-screen for MITF inhibitor project, biochemical, triplicate | shares compounds with MITF inh | LysRS AlphaScreen counterscreen, signal interference | inhibition, % at 2.6 µM | 4,700 compounds, 7.6% hits | AID 1259376, 2018;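 active = inhibition above a cutoff derived from the DMSO control wells, cut at about 30% in these data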
A number is an active result; – = inactive; · = no result shown; ! = not confirmed by another sample.

SMILES	MITF inh	TEAD-YAP inh	GPR151 ag	FBW7 act	MITF confirm	AlphaScreen intf2	others
COc1ccccc1C(=O)NN1C(=O)/C(=C/c2ccccc2)SC1=S	–	–	–	–	·	·
NC(=O)C1CCN(Cc2ccc(Cl)c(Cl)c2)CC1	53.2	–	–	–	–	–
CCc1ccc(CNc2ccc(N3CCOCC3)c(C(=O)O)c2)cc1	52	–	–	–	–	–
O=C(O)c1cccc(NC(=S)N/N=C/c2ccccn2)c1	95	34	–	–	–	–
COc1cc(NC(=O)c2cnc(NC3CCN(Cc4ccccc4)CC3)s2)cc(OC)c1OC	–	–	–	–	·	·
COc1cc(OC)c(OC)cc1CN1CCN(Cc2ccccc2F)CC1	76.9	–	–	–	–	–
CN(C1CC1)S(=O)(=O)c1ccc(C(=O)Nc2ncnc3c2CCC3)cc1	–	–	–	–	·	·
O=C(c1ccccc1)N1CCC(N2CCN(c3ccccc3)CC2)CC1	79	–	–	–	–	–
c1ccc2c(c1)OCC(c1nc3c(-c4ccncc4)cncc3[nH]1)O2 (stereo not drawn)	61	–	–	–	39	–	AS interf DR=–
O=C(OC1CCCC1=O)c1ccc(N2CCCC2=O)cc1 (stereo not drawn)	62.4	–	–	–	44.4	–	AS interf DR=–
CCC(c1nnc(SCC(=O)N(C)C)o1)N(C)C (stereo not drawn)	80.8	–	–	–	–	–
COc1cc(OC)c(OC)cc1CN1CCN(Cc2cc(OC)c(OC)cc2[N+](=O)[O-])CC1	62	–	–	–	–	–
CC(=O)NCC(c1cccs1)S(=O)(=O)c1ccc(C)cc1 (stereo not drawn)	51	–	–	1.9	60	–	AS interf DR=–
COc1ccccc1CN1CCN(Cc2cccnc2)CC1	84	–	–	–	–	–
O=C(O)c1ccc(CNC(=O)c2cocc2C(=O)O)o1	55	–	–	–	38	–	AS interf DR=–
O=C(Nc1ccc(-c2cn3ccccc3n2)cc1)c1ccccc1	–	–	–	–	·	·
Cc1cc(=O)n(CC(=O)NCc2csc(-c3ccccc3)n2)cn1	–	–	–	–	·	·
COCCn1c(C)nnc1SCC(N)=O	83	–	–	–	–	–
O=C1/C(=C/c2ccc3c(c2)OCO3)SC(=S)N1Cc1ccco1	–	–	–	–	·	·
O=C(CN1CCC(NC(=O)c2ccco2)CC1)Nc1ccccc1F	–	–	–	–	·	·
COc1ccc(S(=O)(=O)N2CCn3cccc3C2c2ccccc2F)cc1C (stereo not drawn)	58	–	–	–	–	–
COc1ccc(C(NC(=O)c2cccc(OC)c2)c2cc(Cl)c3cccnc3c2O)cc1 (stereo not drawn)	–	–	–	–	·	·
CC1=NC(=S)C2C(=O)O/C(=C/c3ccc(-c4cccc([N+](=O)[O-])c4)o3)C2=C1 (stereo not drawn)	53.3	–	–	–	34.0	–
COc1cccc(CN2CCN(Cc3ccccc3[N+](=O)[O-])CC2)c1	64	–	–	–	–	–
Cc1ccc(NC(=O)CSc2nc(=O)n(Cc3cccs3)c3c2CCC3)cc1	–	–	–	–	·	·
SMILES	MITF inh	TEAD-YAP inh	GPR151 ag	FBW7 act	MITF confirm	AlphaScreen intf2	others
CCOC(=O)c1cc2c(c(CSc3nc4ccccc4c(=O)n3Cc3ccccc3)c1)OCOC2	–	–	–	–	·	·
Cc1nn(CCC#N)c(=O)c2cc3sccc3n12	–	–	–	–	·	·
O=C(NCCO)C(=O)NCC(c1ccco1)S(=O)(=O)c1ccc(Cl)cc1 (stereo not drawn)	–	–	–	–	·	·
COc1ccc(S(=O)(=O)NCCc2sc(-c3cccnc3)nc2C)cc1OC	–	–	–	–	·	·
Cc1nc2sccn2c1C(=O)Nc1cccc(Oc2ccccc2)c1	–	–	–	–	·	·
COc1ccc(CN2CCCC(C(=O)N3CCCCCC3)C2)cc1OC (stereo not drawn)	60	–	–	–	–	–
OC(COCc1ccc(Cl)cc1)CN1CCN(CC2CCCO2)CC1 (stereo not drawn)	68	–	–	–	–	–
Brc1ccc(CN2CCN(c3ccccn3)CC2)cc1	53	–	–	–	–	–
COc1ccc(CCn2c(C)c(C(C)=O)c3cc(OC(=O)c4cccc(Cl)c4)ccc32)cc1OC	–	–	–	–	·	·
CC(C)c1ccc(/C=C/C(=O)Nc2nn[nH]n2)cc1	52	–	–	–	–	–
Cc1ccc(C(=O)Oc2coc(CSc3nc(C)cc(C)n3)cc2=O)cc1	55	–	–	–	–	–
COc1cc(CN(C)CCN(C)C)cc([N+](=O)[O-])c1O	56	–	–	–	–	–
CC(=O)Nc1ccc(-c2csc(Nc3ccc([N+](=O)[O-])cc3)n2)cc1	–	–	–	–	·	·
O=C1OC(c2cc([N+](=O)[O-])ccc2Cl)=N/C1=C\c1ccccc1I	–	–	–	–	·	·
c1cc(NC2CCCNC2)n2ncc(-c3ccoc3)c2n1 (stereo not drawn)	68.2	–	–	–	–	–
CN(C)CCn1nnnc1SCC1=C(C(=O)O)N2C(=O)[C@@H](NC(=O)Cc3csc(N)n3)[C@H]2SC1	68.3!	–	–	–	87.2	–	AS interf DR=4.93
COc1cc(C(=O)OCC(=O)NC(C)C)c([N+](=O)[O-])cc1OC	–	–	–	–	·	·
CCOC(=O)CN(C)Cc1ccccc1Br	59	–	–	–	–	–
O=C(NCc1ccccc1Cl)c1nnc(-c2ccncc2)o1	–	–	–	–	·	·
COc1cc(N2CCN(C(=O)Nc3ccc4c(c3)OCCO4)CC2)nc(C)n1	–	–	–	–	·	·
Cn1c(C(=O)O)c(CC(=O)NCC2COc3ccccc3O2)c2ccccc21 (stereo not drawn)	–	–	–	–	·	·
CN1C(=O)c2c(N)nc3c(c2C1=O)CCCC3	–	–	–	–	·	·
Fc1ccc(CN2CCN(Cc3ccc4c(c3)OCO4)CC2)c(F)c1	61	–	–	–	–	–
c1ccc(CN2CCC(NCc3c[nH]c4ccccc34)CC2)cc1	61.9	–	–	–	–	–
CCSc1nnc2c(n1)[nH]c1ccccc12	–	–	–	–	·	·
CCN(C(=O)CN1CCN(C)CC1)c1cccc2ccccc12	84.5	–	–	–	–	–
O=C(Nc1cc([N+](=O)[O-])ccc1O)c1cccnc1	–	–	–	–	·	·
O=C(O)c1cc([N+](=O)[O-])cc2c1-c1c(cc([N+](=O)[O-])cc1[N+](=O)[O-])/C2=C/c1ccco1	62.0	–	–	–	67.6	–	AS interf DR=–
CCN(CC)S(=O)(=O)c1cc(C(=O)Nc2ccc(Cl)cc2)ccc1Br	71.7	–	–	–	–	–
O=[N+]([O-])c1ccccc1N=Cc1nc(-c2ccccc2F)oc1O	–	–	–	–	·	·
